# Compounds without any hit were thinned out: in the full panel of roughly 83,000, 20% have a hit.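 Compound tested at a single concentration for 48 hours in 96-well plates; a percent growth value below 10 was scored as active.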 Unmarked numbers belong to inactive results. Activity calls are given as the source filed them.
# System: UACC-62 melanoma
# Experiment: NCI-60 one-dose screen, 48 h (100 = growth as untreated, 0 = no growth, -100 = all killed)
# Settings: 10 µM unless noted
# Description: Growth inhibition of the UACC-62 human tumor cell line is measured as a screen for anti-cancer activity. Cells are grown in 96 well plates and exposed to the test compound for 48 hours. Compounds are tested at a single concentration, which is 10^-5 M for most compounds. The reported endpoint is percent growth (GI% or GIPRCNT), where numbers from 0 - 100% represent growth inhibition, and numbers from -100% - 0 represent cell death. For example, a value of 40 represents 60% growth inhibition. A value of 0 means no net growth occurred over the course of the experiment. A value of -40 indicates 40% of cells at the beginning of the experiment died by the end of the experiment. A value of -100 means all cells are dead at the end of the experiment.
# NCI-60 Human Tumor Cell Lines Screen was performed using the standard one-dose NCI protocol, which is described in more detail at https://dtp.cancer.gov/discovery_development/nci-60/default.htm.
# Compounds with GIPRCNT values below 10 were considered active. Activity score was based on GIPRCNT using the following formula: […]
# Score is 0 for GIPRCNT values of 100 or above, 50 for GIPRCNT values of 0, and 100 for GIPRCNT values of -100.
row,Structure (SMILES),growth
1,CCC(=O)Nc1ccccc1C#C/C=C\C#Cc1ccccc1SC,40.1%
2,ClC1=C(Cl)C(Cl)=C(Cl)C1=Cc1ccc(Cl)cc1Cl,-29% (active)
3,COc1ccc(Cl)cc1NC(N)=S,102%
4,O=P([O-])(O)OP(=O)([O-])O.[NH-][C@H]1CCCC[C@@H]1[NH-].[OH-].[OH-].[Pt+4],103%
5,CCOC(=O)c1cc(/C(=N\O)c2cc(OC)c(OC)c(OC)c2)n2cc(C)cc(C)c12,19.8%
6,Cc1cc(NC(=O)COC(=O)c2sc3cc(F)ccc3c2Cl)no1,90.2%
7,COc1cccc(/C=C2\SC(N3CCN(c4ccccn4)CC3)=NC2=O)c1,95.9%
8,O=S(=O)(NCCCNc1cc(-c2cn(-c3ccccc3)nc2-c2cccc(O)c2)ccn1)c1cccc(F)c1,50.5%
9,COc1ccc(NC(=S)/N=c2\oc3c(OC)cccc3cc2-c2cc3ccccc3[nH]2)cc1,76.4%
10,NS(=O)(=O)c1ccc(NCC(=O)Nc2ccc(-c3nc4ccccc4s3)cc2)cc1,38%
11,COc1cc(/C=C2\CCCC3=C2N=C2SC(C)=NN2C3c2cc(OC)c(OC)c(OC)c2)cc(OC)c1OC (stereo not given),-31.2% (active)
12,Cc1ccc2c(c1)C(=O)C(c1c(-c3[nH]c(=O)c4ccc(C)cc4c3O)c(O)c3ccccc3c1O)=NC2=O,29.5%
13,COc1cc(-c2csc(NC(=O)Nc3ccc(Cl)cc3Cl)n2)cc(OC)c1OC,30.9%
14,CN(C)CCCNC(=O)C(c1ccccc1)c1ccccc1,98.8%
15,C=C1C(=O)O[C@H]2[C@H]1CC/C(Cn1cc(-c3ccccc3C(F)(F)F)nn1)=C\CC[C@@]1(C)O[C@@H]21,-61.8% (active)
16,CCOC(=O)c1cc(/C(=N\O)c2cc(OC)c(OC)c(OC)c2)n2c(C)cccc12,27%
17,CC(C)C[C@H](NC(=O)Cn1ccc(NCc2ccccc2)cc1=O)B(O)O,4% (active)
18,CCc1cccc(C)c1NC(=O)c1sc2nc3c(cc2c1N)C(=O)CCC3,46.5%
19,COC(=O)c1cc(-c2cccs2)c(C#N)c(N)c1C#N,99.3%
20,COc1ccc(-c2nc(-c3ccccc3)c(-c3ccccc3)n2C2CC2)cc1OC1CCCCC1,60.8%

row,Structure (SMILES),growth
1,COC1=CC(c2ccc[nH]2)=N/C1=C\c1[nH]c(C)c(C(=O)CCCCC(=O)NCc2ccccc2)c1C,89.4%
2,O=C(NCCc1c[nH]c2ccccc12)C1Cc2ccccc2CN1C(=O)c1ccco1 (stereo not given),93.4%
3,CCCCC(N)(C(=O)O)C1CCCC1 (stereo not given),97.4%
4,COc1cc2c(cc1OC)C1(C)N(CC2)C(=O)OC1(C)C (stereo not given),106%
5,COc1ccc(NC(=O)CSc2nc3ccccc3c(=O)n2-c2ccccc2C(F)(F)F)c(OC)c1OC,87.5%
6,Cc1ccc2c(c1)C(C)Cc1c(N(C)C)ncnc1N2C (stereo not given),33%
7,Cc1cc(C(=O)O)c(N)c(C)n1,96.6%
8,NS(=O)(=O)c1ccc(CN2C(=O)c3cccc4cccc(c34)C2=O)cc1,97.1%
9,CCCCCCOc1ccc(C2(Cl)c3ccccc3N(C)c3ccccc32)cc1,38.1%
10,Nc1ccc(S(=O)(=O)c2ccc(Cl)cc2)cc1,85.8%
11,CCC(=O)Oc1ccc2c(c1)CC[C@@H]1[C@@H]2CC[C@]2(C)C[C@H](OC(=O)CC)C[C@@H]12,49.1%
12,C=C1C(=O)O[C@H]2[C@H]1CC/C(COC(=O)NCc1cc(OC)cc(OC)c1)=C\CC[C@@]1(C)O[C@@H]21,-44.9% (active)
13,NC(N)=NC(N)=Nc1ccccc1-c1ccccc1,108%
14,COc1ccc(NC(=O)c2cc3ccccc3nc2Nc2cc(OC)c(OC)c(OC)c2)cc1,64.4%
15,Cc1cnc(NC(=O)C(Cc2ccccc2)NC(=O)c2ccccc2)s1 (stereo not given),62.2%
16,O=c1[nH]c(CN2CCN(c3ccccc3F)CC2)nc2sc3c(c12)CCC3,91.9%
17,CCNC(=O)CCCCC(=O)c1c(C)[nH]c(/C=C2\N=C(c3ccc[nH]3)C=C2OC)c1C,61.5%
18,CCN(CC)CCCNc1nc(C)cc(Nc2ccc3nc(C)cc(N)c3c2)n1,117%
19,COc1ccc(-n2c(C)cc(-c3ccccc3)c2C)cc1,52.2%
20,Nc1nc(-c2ccccc2)cs1,107%
